Values without a mark were called inactive. Where a call stands in place of a potency, no number is given. For some of these results: Potency and affinity values are given separately. Calls of active or inactive are those of the source. Unless noted, no rule for the calls is given here.
Key:
[1] = antimalarial activity against Dd2 strain (AID 2302;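 active = growth inhibition above 50% at the single 2 µM test dose, taken to imply half-maximal potency below 2 µM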); settings: P. falciparum Dd2 in RBCs, LDH growth readout, 72 h; at 2 µM; stronger effect = higher value
[2] = HepG2 cytotoxicity, primary screen, cytotoxicity control for P. falciparum antimalarial project, cell-based, ATP luminescence (AID 2303;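 active = inhibition above 50%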); settings: HepG2 viability, 24-48 h, at 10 µM, stronger effect = higher value
[3] = molecular target: L-lactate dehydrogenase (Plasmodium falciparum (isolate CDC / Honduras)) (UniProt Q27743); assay: PfLDH activity inhibition – cell lysate, 3D7 strain, counter-screen for P. falciparum growth inhibition project (AID 2304); settings: P. falciparum 3D7 crude extract, LDH APAD/NBT absorbance; at 2 µM; stronger effect = higher value
Chain of L-lactate dehydrogenase (Plasmodium falciparum (isolate CDC / Honduras)) (Q27743 whole entry, looked up): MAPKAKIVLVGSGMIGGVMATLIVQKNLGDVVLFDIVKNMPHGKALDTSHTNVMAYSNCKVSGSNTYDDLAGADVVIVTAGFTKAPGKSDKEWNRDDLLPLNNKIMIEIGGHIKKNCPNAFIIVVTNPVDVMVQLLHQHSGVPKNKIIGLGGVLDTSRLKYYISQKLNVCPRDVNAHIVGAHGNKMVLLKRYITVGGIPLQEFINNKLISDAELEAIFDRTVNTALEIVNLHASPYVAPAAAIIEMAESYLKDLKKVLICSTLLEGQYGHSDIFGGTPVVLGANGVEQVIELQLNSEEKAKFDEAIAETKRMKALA

[4] = inhibition of 3D7 malaria parasite growth – strain 3D7 (AID 2306); settings: P. falciparum 3D7 erythrocytic growth, LDH absorbance, 72 h; at 2 µM; stronger effect = higher value
[5] = molecular target: Calcium-dependent protein kinase 1 (Plasmodium falciparum (isolate 3D7)) (UniProt P62344); assay: PfCDPK1 kinase inhibitors, biochemical, TCAMS library (AID 1159585; cut-off not given, nearly all actives have IC50 up to about 0.98 µM;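 also: inhibitors leave more ATP so luminescence rises with inhibition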); settings: recombinant PfCDPK1, Kinase-Glo ATP depletion luminescence
Chain of Calcium-dependent protein kinase 1 (Plasmodium falciparum (isolate 3D7)) (P62344 whole entry, looked up): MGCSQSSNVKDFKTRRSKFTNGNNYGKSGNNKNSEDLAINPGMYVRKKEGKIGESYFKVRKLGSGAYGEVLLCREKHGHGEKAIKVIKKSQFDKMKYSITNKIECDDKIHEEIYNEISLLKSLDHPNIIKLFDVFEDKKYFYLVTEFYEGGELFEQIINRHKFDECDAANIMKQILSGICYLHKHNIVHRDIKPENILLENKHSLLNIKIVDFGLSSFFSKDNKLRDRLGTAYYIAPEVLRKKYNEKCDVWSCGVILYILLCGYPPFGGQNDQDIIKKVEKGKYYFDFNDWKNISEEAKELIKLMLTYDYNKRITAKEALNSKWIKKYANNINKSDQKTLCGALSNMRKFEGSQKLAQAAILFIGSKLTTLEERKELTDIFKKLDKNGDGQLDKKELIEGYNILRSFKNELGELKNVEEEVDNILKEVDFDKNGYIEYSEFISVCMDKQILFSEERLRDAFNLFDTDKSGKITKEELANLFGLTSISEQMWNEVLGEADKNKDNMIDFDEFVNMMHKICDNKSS

[6] = molecular target: Plasmodium falciparum protein kinase 6 (PK6, PF3D7_1337100) (UniProt Q8IDW1); assay: PfPK6 kinase inhibitors, biochemical, TCAMS library (AID 1159586); settings: recombinant PfPK6, Kinase-Glo ATP depletion luminescence
Chain of Plasmodium falciparum protein kinase 6 (PK6, PF3D7_1337100) (Q8IDW1 1-305): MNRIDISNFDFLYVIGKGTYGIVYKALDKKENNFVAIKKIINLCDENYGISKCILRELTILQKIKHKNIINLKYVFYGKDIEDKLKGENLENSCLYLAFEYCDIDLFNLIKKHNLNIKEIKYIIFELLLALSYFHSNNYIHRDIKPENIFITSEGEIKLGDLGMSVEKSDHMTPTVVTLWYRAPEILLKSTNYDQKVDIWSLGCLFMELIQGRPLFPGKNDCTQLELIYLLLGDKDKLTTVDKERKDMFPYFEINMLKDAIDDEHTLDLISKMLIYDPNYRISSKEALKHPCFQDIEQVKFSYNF

[7] = molecular target: Protein kinase 7 (PK7), Plasmodium falciparum 3D7 (PF3D7_0213400) (UniProt Q7YTF7); assay: inhibition of Plasmodium PK7 catalytic activity – biochemical, TCAMS antimalarial set, Kinase-Glo luminescence (AID 1159587); settings: recombinant PfPK7, Kinase-Glo ATP depletion luminescence
Chain of Protein kinase 7 (PK7), Plasmodium falciparum 3D7 (PF3D7_0213400) (Q7YTF7 1-343): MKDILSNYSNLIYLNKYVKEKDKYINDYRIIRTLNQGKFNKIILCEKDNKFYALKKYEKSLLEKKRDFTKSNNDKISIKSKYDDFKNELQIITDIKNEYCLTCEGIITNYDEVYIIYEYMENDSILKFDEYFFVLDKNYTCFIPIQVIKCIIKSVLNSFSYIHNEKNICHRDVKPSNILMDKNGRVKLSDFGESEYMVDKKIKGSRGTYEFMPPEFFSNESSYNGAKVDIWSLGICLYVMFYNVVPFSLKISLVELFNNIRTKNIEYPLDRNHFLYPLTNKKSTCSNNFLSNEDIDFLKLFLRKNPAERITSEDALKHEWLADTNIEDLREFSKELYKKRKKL

[8] = molecular target: Calcium-dependent protein kinase 4 (Plasmodium falciparum (isolate 3D7)) (UniProt Q8IBS5); assay: PfCDPK4 kinase inhibitors, biochemical, TCAMS library (AID 1159588; cut-off not given, nearly all actives have IC50 up to about 0.91 µM); settings: recombinant PfCDPK4, Kinase-Glo ATP depletion luminescence
Chain of Calcium-dependent protein kinase 4 (Plasmodium falciparum (isolate 3D7)) (Q8IBS5 whole entry, looked up): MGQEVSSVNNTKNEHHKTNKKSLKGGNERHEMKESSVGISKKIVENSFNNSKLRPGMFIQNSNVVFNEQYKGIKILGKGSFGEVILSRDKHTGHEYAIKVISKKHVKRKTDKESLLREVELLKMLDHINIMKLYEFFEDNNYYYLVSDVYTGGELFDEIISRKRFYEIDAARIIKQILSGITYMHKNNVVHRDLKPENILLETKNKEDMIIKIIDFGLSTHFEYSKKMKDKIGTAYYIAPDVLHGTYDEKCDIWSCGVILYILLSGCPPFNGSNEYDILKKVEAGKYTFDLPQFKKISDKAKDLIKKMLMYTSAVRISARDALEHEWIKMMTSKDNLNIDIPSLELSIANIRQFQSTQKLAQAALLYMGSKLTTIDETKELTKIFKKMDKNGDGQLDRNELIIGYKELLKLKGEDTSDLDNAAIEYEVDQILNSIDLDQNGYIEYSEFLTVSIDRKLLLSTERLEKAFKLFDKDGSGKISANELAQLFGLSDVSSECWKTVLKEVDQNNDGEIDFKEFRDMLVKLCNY

Structure (SMILES) | growth inhibition [1] | inhibition [2] | inhibition [3] [%] | growth inhibition [4] | outcome [5] | outcome [6] | outcome [7] | outcome [8]
COc1ccc(Nc2nccc(-c3ccc(NC(=O)c4cc5cc(F)ccc5[nH]4)cc3)n2)cc1 | 26% | 21% | -2 | 91% (active) | inactive | inactive | inactive | inactive
COc1ccc(CNC2Cc3ccccc3C2)cc1-c1ccc(S(=O)(=O)NCCN2CCCC2)c(F)c1 | 69% (active) | 44% | -6 | 101% (active) | inactive | inactive | inactive | inactive
Fc1cccc(COc2ccc(Nc3ncnc4ccc(-c5nnc(C(F)(F)F)o5)cc34)cc2Cl)c1 | 77% (active) | 14% | 5 | 101% (active) | inactive | inactive | inactive | inactive
O=C(/C=C/c1ccc(Cl)c(Cl)c1)NC1CCC(CN2CCC(c3nc4ccccc4s3)CC2)CC1 (stereo not drawn) | 32% | 50% (active) | -4 | 87% (active) | inactive | inactive | inactive | inactive
Cc1ccc(C(=O)Nc2cccc(-c3ccc(N4CCN(C)CC4)nn3)c2)cc1[N+](=O)[O-] | 40% | 32% | -2 | 99% (active) | inactive | inactive | inactive | inactive
O=C(N[C@@H]1C[C@H]1c1ccccc1)N(CCCn1ccnc1)Cc1csc(-c2ccc(CNCc3ccccc3)cc2)n1 | 20% | 6% | 2 | 96% (active) | inactive | inactive | inactive | inactive
O=C(Nc1ccc2nc(-c3ccccc3)[nH]c2c1)c1cc(-c2ccc3c(c2)OCCO3)n[nH]1 | 75% (active) | 58% (active) | -2 | 100% (active) | inactive | inactive | inactive | inactive
CCCOc1ccccc1C(=O)Nc1nonc1-c1ccc(OCC)c(OCC)c1 | 89% (active) | 46% | -4 | 99% (active) | inactive | inactive | inactive | inactive
O=c1cc(NCCCNCc2[nH]c3cc(Cl)cc(Cl)c3c2Cn2cccn2)[nH]c2ccccc12 | 2% | 5% | 1 | 86% (active) | inactive | inactive | inactive | inactive
CC1(C)N=C(N)N=C(N)N1OCCCOc1cc(Cl)ccc1Cl | 96% (active) | 64% (active) | -1 | 96% (active) | inactive | inactive | inactive | inactive
O=C(Nc1cccc(CN2CCCN(Cc3ccccc3)CC2)c1)c1ccc(Cl)c(Cl)c1 | 16% | 23% | -6 | 95% (active) | inactive | inactive | inactive | inactive
O=c1cc(NCCCNCc2ccc(Cl)c(Cl)c2)[nH]c2ccc(Cl)cc12 | 54% (active) | 11% | 1 | 101% (active) | inactive | inactive | inactive | inactive
CCOc1ccccc1CCNCC1CCN(CC2CCCCC2)CC1 | 59% (active) | 35% | -1 | 84% (active) | inactive | inactive | inactive | inactive
COc1ccc(Nc2ncc3c(-c4ccc(NC(=O)c5cccc(C(F)(F)F)c5)cc4)c[nH]c3n2)cc1OC | 30% | 26% | 4 | 89% (active) | inactive | inactive | inactive | inactive
Cc1noc(C)c1-c1cccc(CNCc2cccc(-c3ccc(-c4nc5ccc(C(F)(F)F)cc5[nH]4)s3)c2)c1 | 95% (active) | 23% | 0 | 100% (active) | inactive | inactive | inactive | inactive
COc1ccc2ncc(F)c([C@@H](O)CN3CCC(NCc4cc5c(cn4)OCCO5)CC3)c2c1 | 98% (active) | -4% | -7 | 100% (active) | inactive | inactive | inactive | inactive
CCN(CC)CCCC(C)Nc1ccnc2ccc(-c3ccccc3)cc12 (stereo not drawn) | 21% | 0% | 2 | 98% (active) | inactive | inactive | inactive | inactive
O=C(/C=C/c1ccc(Cl)c(Cl)c1)NCCCCCN1CCCC(CNS(=O)(=O)c2cccc(C(F)(F)F)c2)C1 (stereo not drawn) | 0% | 73% (active) | 5 | 92% (active) | inactive | inactive | inactive | inactive
O=C(COc1cnc2ccccc2n1)Nc1ccccc1Sc1ccc(Cl)cc1 | 100% (active) | 6% | 6 | 100% (active) | inactive | inactive | inactive | inactive
CCc1cn2c3c(cc(C(=O)N[C@@H](Cc4ccccc4)[C@H](O)CNC4CCC4)cc13)N(C)S(=O)(=O)CC2 | 98% (active) | -4% | -3 | 98% (active) | inactive | inactive | inactive | inactive
O=c1cnc2ccc(F)cc2n1CCN1CCC(NCc2cc(-c3ccccc3)cs2)CC1 | 14% | -5% | -2 | 91% (active) | inactive | inactive | inactive | inactive

Structure (SMILES) | growth inhibition [1] | inhibition [2] | inhibition [3] [%] | growth inhibition [4] | outcome [5] | outcome [6] | outcome [7] | outcome [8]
O=C(Nc1ccc([N+](=O)[O-])cc1)c1nn(-c2ccccc2)cc1N=Cc1cccc(O)c1 | 37% | 10% | -5 | 98% (active) | inactive | inactive | inactive | inactive
O=C(Cn1c(CCc2cccc(F)c2F)cc(=O)c2cccnc21)N(CCn1ccnc1)Cc1ccc(-c2ccc(C(F)(F)F)cc2)cc1 | 62% (active) | 39% | 0 | 99% (active) | inactive | inactive | inactive | inactive
CC(C)C(=O)ONC1=NC(C)(C)N(OCCCOc2cc(Cl)c(Cl)cc2Cl)C(N)=N1 | 96% (active) | 64% (active) | -4 | 95% (active) | inactive | inactive | inactive | inactive
CCOc1cc2c(cc1S(=O)(=O)c1ccc(COc3ccc(C(F)(F)F)cc3)cc1)CCN(C)CC2 | 14% | 27% | -5 | 87% (active) | inactive | inactive | inactive | inactive
O=C(Nc1n[nH]c2nc(-c3ccco3)c(Br)cc12)c1ccc(CN2CCCC2)cc1 | 53% (active) | 1% | 2 | 101% (active) | inactive | inactive | inactive | inactive
O=C(COC(=O)c1cccc(S(=O)(=O)N2CCc3ccccc32)c1)NNC(=O)c1cccs1 | 4% | 4% | 3 | 96% (active) | inactive | inactive | inactive | inactive
CCC1CN2CCc3c([nH]c4ccc(OC)cc34)[C@@H]2C[C@@H]1CC1NCCc2cc(OC)c(OC)cc21 (stereo partly drawn) | 21% | 17% | -2 | 100% (active) | inactive | inactive | inactive | inactive
Cc1cccc2[nH]c(-c3ccc(-c4ccc(CN5CCCC(N)C5)cc4)s3)nc12 (stereo not drawn) | 100% (active) | 29% | -9 | 101% (active) | inactive | inactive | inactive | inactive
COc1cccc(NC(=O)CSc2nc(-c3ccccc3Cl)ns2)c1 | 100% (active) | 7% | 2 | 99% (active) | inactive | inactive | inactive | inactive
CS(=O)(=O)Nc1cccc(-c2cnc3[nH]cc(-c4cc(N)cc(C(=O)O)c4)c3c2)c1 | 96% (active) | 40% | 0 | 96% (active) | inactive | inactive | inactive | inactive
COc1cc2nc(N3CCC(CNC(=O)/C=C/c4ccccc4F)CC3)nc(N)c2cc1OC | 88% (active) | -4% | 5 | 100% (active) | inactive | inactive | inactive | inactive
O=C(N[C@@H](Cc1ccccc1)C(=O)NC1CCCc2ccccc21)c1ccc(O)c(-c2cccc(C(F)(F)F)c2)c1 (stereo partly drawn) | 41% | -2% | -1 | 91% (active) | inactive | inactive | inactive | inactive
COc1ccc2nc(C)cc(Nc3ccc(Oc4ccc(Cl)c5ccccc45)c(Cl)c3)c2c1 | 100% (active) | 83% (active) | -2 | 100% (active) | inactive | inactive | inactive | inactive
O=C(NC1CCN(Cc2ccccc2)CC1)c1cccc(-c2cc3cc(Cl)c(Cl)cc3[nH]2)c1 | 86% (active) | 15% | -6 | 100% (active) | inactive | inactive | inactive | inactive
CCCCCCCc1c(C)[nH]c2c(OC)cccc2c1=O | 85% (active) | -5% | 5 | 89% (active) | inactive | inactive | inactive | inactive
COc1ccc2nccc([C@@H](O)CN3CCC(NS(=O)(=O)c4cc(Br)c(Br)s4)CC3)c2c1 | 36% | 14% | -2 | 92% (active) | inactive | inactive | inactive | inactive
COc1ccc(CNC2Cc3ccccc3C2)cc1-c1ccc(S(=O)(=O)NCCN2CCCC2)cc1 | 61% (active) | 40% | -7 | 101% (active) | inactive | inactive | inactive | inactive
CS(=O)(=O)c1ccc(-c2cnc(N)c(-c3cccc(CO)c3)c2)cc1 | 51% (active) | -4% | 0 | 98% (active) | inactive | inactive | inactive | inactive
O=C(Nc1ccc2c(c1)CNCC2)c1ccc(-c2ccc(Cl)cc2)cc1 | 28% | 52% (active) | 6 | 96% (active) | inactive | inactive | inactive | inactive
COc1cccc(-c2csc(C(=O)NC3CCCCN(Cc4ccc(C(C)(C)C)cc4)C3)c2)c1 (stereo not drawn) | 66% (active) | 9% | -2 | 97% (active) | inactive | inactive | inactive | inactive

Source: PubChem BioAssay
